The term inhibition denotes the change of the read-out against control, counted positive when it falls.

The structures appear in SMILES notation. Values without a mark were called inactive. For some assays here: Potency and affinity values are given separately. The source made the active and inactive calls. Unless noted, how the calls were made is not given here.

This note sets out measurements from PubChem BioAssay.

The nature of assay [1]: antimalarial activity against Dd2 strain (AID 2302;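 active means growth inhibition above 50% at the single 2 µM test dose, taken to imply half-maximal potency below 2 µM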;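 further: 0% = DMSO untreated growth and 100% = chloroquine plus artemisinin killed control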). The note with it: P. falciparum Dd2 in RBCs, LDH growth readout, 72 h; at 2 µM; hits give high values.
Assay [2] is described as follows: HepG2 cytotoxicity, primary screen, cytotoxicity control for P. falciparum antimalarial project, cell-based, ATP luminescence (AID 2303;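 active means inhibition above 50%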;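 further: 0% = DMSO wells and 100% = digitonin-killed cells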). The note with it: HepG2 viability, 24-48 h, at 10 µM, hits give high values.
Assay [3] concerns the target L-lactate dehydrogenase (Plasmodium falciparum (isolate CDC / Honduras)) (UniProt Q27743). The assay can be described thus: PfLDH activity inhibition – cell lysate, 3D7 strain, counter-screen for P. falciparum growth inhibition project (AID 2304).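 Further: 0% = vehicle and 100% = reference inhibitor.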 To be noted: P. falciparum 3D7 crude extract, LDH APAD/NBT absorbance; at 2 µM; hits give high values. A general note: A counterscreen serves to expose hits that act by an unwanted route or on another target.

The nature of assay [4]: inhibition of 3D7 malaria parasite growth – strain 3D7 (AID 2306).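 Further: 0% = DMSO wells and 100% = chloroquine plus artemisinin control wells.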 The note with it: P. falciparum 3D7 erythrocytic growth, LDH absorbance, 72 h; at 2 µM; hits give high values.
In assay [5] the target is Calcium-dependent protein kinase 1 (Plasmodium falciparum (isolate 3D7)) (UniProt P62344). Kind of assay: PfCDPK1 kinase inhibitors, biochemical, TCAMS library (AID 1159585; cut-off not given, nearly all actives have IC50 up to about 0.98 µM;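 further: inhibitors leave more ATP so luminescence rises with inhibition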). The note with it: recombinant PfCDPK1, Kinase-Glo ATP depletion luminescence. For orientation: In Kinase-Glo more light means more ATP remaining.
In assay [6] the target is Plasmodium falciparum protein kinase 6 (PK6, PF3D7_1337100) (UniProt Q8IDW1). The assay can be described thus: PfPK6 kinase inhibitors, biochemical, TCAMS library (AID 1159586). The note with it: recombinant PfPK6, Kinase-Glo ATP depletion luminescence.
For assay [7], the target named is Protein kinase 7 (PK7), Plasmodium falciparum 3D7 (PF3D7_0213400) (UniProt Q7YTF7). The assay can be described thus: inhibition of Plasmodium PK7 catalytic activity – biochemical, TCAMS antimalarial set, Kinase-Glo luminescence (AID 1159587). To be noted: recombinant PfPK7, Kinase-Glo ATP depletion luminescence.
Assay [8] deals with Calcium-dependent protein kinase 4 (Plasmodium falciparum (isolate 3D7)) (UniProt Q8IBS5). The assay can be described thus: PfCDPK4 kinase inhibitors, biochemical, TCAMS library (AID 1159588; cut-off not given, nearly all actives have IC50 up to about 0.91 µM). To be noted: recombinant PfCDPK4, Kinase-Glo ATP depletion luminescence.
Calcium-dependent protein kinase 4 (Plasmodium falciparum (isolate 3D7)), sequence (Q8IBS5 whole entry, looked up): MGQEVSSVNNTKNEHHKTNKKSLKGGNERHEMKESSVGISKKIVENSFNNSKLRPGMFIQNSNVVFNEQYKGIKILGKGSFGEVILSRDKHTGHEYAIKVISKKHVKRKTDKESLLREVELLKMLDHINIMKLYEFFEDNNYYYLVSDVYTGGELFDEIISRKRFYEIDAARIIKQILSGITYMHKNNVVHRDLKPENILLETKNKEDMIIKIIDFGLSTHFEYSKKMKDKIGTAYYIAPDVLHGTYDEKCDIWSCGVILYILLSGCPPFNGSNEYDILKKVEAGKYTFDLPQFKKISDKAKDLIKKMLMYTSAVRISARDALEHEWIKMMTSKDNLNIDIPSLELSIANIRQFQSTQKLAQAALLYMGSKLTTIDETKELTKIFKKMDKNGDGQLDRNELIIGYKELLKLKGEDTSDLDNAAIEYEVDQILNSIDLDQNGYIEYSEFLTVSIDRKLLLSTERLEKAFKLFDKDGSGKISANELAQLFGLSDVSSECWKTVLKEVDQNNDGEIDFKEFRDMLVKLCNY

Protein kinase 7 (PK7), Plasmodium falciparum 3D7 (PF3D7_0213400), sequence (Q7YTF7 1-343): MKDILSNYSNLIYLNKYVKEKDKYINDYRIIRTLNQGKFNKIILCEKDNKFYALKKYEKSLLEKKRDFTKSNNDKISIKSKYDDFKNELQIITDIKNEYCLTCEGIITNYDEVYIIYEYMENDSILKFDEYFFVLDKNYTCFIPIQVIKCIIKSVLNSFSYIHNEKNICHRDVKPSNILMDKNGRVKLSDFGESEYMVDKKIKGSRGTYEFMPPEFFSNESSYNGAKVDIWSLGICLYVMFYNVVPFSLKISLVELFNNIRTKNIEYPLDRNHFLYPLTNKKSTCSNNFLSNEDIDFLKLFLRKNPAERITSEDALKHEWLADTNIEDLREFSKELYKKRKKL
L-lactate dehydrogenase (Plasmodium falciparum (isolate CDC / Honduras)), sequence (Q27743 whole entry, looked up): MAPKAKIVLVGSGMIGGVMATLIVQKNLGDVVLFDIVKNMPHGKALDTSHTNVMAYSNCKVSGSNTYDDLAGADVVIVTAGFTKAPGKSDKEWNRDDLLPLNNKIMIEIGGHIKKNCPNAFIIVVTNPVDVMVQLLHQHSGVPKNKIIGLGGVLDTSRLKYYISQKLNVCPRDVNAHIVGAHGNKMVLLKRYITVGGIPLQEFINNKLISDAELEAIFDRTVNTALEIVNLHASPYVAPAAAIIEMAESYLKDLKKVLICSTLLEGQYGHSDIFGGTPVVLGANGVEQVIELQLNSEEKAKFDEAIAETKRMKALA
Calcium-dependent protein kinase 1 (Plasmodium falciparum (isolate 3D7)), sequence (P62344 whole entry, looked up): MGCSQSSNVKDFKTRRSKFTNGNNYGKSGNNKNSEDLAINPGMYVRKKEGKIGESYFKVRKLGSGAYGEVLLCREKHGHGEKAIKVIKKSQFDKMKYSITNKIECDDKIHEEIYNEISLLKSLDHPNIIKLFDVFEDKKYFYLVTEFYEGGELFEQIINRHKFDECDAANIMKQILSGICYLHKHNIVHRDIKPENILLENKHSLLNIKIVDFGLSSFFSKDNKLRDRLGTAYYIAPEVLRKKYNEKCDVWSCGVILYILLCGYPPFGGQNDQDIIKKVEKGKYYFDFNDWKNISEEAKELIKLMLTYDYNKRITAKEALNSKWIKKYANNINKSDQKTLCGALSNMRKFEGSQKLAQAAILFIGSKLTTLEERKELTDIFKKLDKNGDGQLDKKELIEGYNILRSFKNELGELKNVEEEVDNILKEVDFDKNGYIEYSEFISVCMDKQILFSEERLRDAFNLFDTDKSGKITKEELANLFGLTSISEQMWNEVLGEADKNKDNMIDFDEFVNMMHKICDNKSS
Plasmodium falciparum protein kinase 6 (PK6, PF3D7_1337100), sequence (Q8IDW1 1-305): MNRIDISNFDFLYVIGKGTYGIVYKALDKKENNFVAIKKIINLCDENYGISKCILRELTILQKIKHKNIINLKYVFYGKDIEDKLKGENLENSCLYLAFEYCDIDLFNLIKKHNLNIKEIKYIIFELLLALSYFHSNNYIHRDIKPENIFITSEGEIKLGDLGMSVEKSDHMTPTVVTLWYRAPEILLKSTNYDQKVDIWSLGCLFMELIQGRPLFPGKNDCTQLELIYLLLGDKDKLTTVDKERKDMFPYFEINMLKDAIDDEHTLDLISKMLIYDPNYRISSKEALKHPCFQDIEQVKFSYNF

On to `FC(F)(F)c1ccc2nc(-c3ccc(-c4cccc(CNCCc5ccncc5)c4)s3)[nH]c2c1`, for which the growth inhibition is 95% (active) in assay [1] and 100% (active) in assay [4]. Further, the inhibition was 20% in assay [2] and -6% in assay [3]. Besides, the outcome in assay [5], in assay [6], in assay [7] and in assay [8] was inactive.

In the case of `CN(C)Cc1cccc(-c2ccc(NC(=O)c3ccc4c(=O)n(Cc5ccoc5)cnc4c3)cc2)c1`, the growth inhibition in assay [1] is 9%; in assay [4], 98% (active). For the same compound, the inhibition is 54% (active) in assay [2] and 3% in assay [3]. The result in assay [5], in assay [6], in assay [7] and in assay [8] was inactive.

Turning to `CCCN(C(=O)c1ccccc1C)c1nnc(-c2ccccc2C)s1`, the growth inhibition in assay [1] is 65% (active); in assay [4], 90% (active). Moreover, the inhibition in assay [2] is 16%; in assay [3], -7%. Besides, the outcome in assay [5], in assay [6], in assay [7] and in assay [8] was inactive.

As for `O=C(Nc1cccc(F)c1)N1CCC(NS(=O)(=O)c2ccc(Br)cc2)CC1`, the growth inhibition in assay [1] is 23%; in assay [4] it was 93% (active). The values for the inhibition in assay [2] and in assay [3] were 4% and -1%, respectively. Further, the result in assay [5], in assay [6], in assay [7] and in assay [8] was inactive.

On to `CC(C)Cn1ncc2c3c(N)nc(N)nc3ccc21`, for which the growth inhibition in assay [1] was 73% (active); in assay [4], 94% (active). Further, the values for the inhibition in assay [2] and in assay [3] were 63% (active) and 1%, respectively. In addition, the outcome in assay [5], in assay [6], in assay [7] and in assay [8] was inactive.

In the case of `CC(C)N1CCC(N(Cc2ccc(-c3ccc(C(F)(F)F)cc3)cc2)C(=O)Cn2c(CCc3cccc(F)c3F)cc(=O)c3cn(C)nc32)CC1`, the growth inhibition in assay [1] was 78% (active); in assay [4], 89% (active). Besides, the inhibition is 100% (active) in assay [2] and 6% in assay [3]. The result in assay [5], in assay [6], in assay [7] and in assay [8] was inactive.

Regarding `Cc1ncccc1C(=O)Nc1ccc(-c2cccc(-c3nc4c(C)cccc4[nH]3)c2)cc1`, the growth inhibition is 31% in assay [1] and 95% (active) in assay [4]. The inhibition is 6% in assay [2] and -5% in assay [3]. The result in assay [5], in assay [6], in assay [7] and in assay [8] was inactive.

In the case of `CC(C)(C)NCc1cc(Nc2ccnc3cc(Cl)ccc23)ccc1F`, the growth inhibition is 100% (active) in assay [1] and 101% (active) in assay [4]. Also, the inhibition in assay [2] is 21%; in assay [3], 6%. In addition, the result in assay [5], in assay [6], in assay [7] and in assay [8] was inactive.

On to `Cc1cc(NC(=O)c2coc3cc(F)c(N4C[C@@H](C)N(C)[C@@H](C)C4)cc23)ccc1-n1ccnc1`, for which the growth inhibition in assay [1] was 42%; in assay [4], 96% (active). The inhibition in assay [2] is -9%; in assay [3], -3%. The outcome in assay [5], in assay [6], in assay [7] and in assay [8] was inactive.

For the compound `CN1CCN(CC(=O)Nc2cccc(-c3ccc(-c4nc5ccc(F)cc5[nH]4)s3)c2)CC1`, the growth inhibition in assay [1] was 94% (active); in assay [4], 101% (active). Also, the results for the inhibition in assay [2] and in assay [3] were 71% (active) and -4%, respectively. In addition, the outcome in assay [5], in assay [6], in assay [7] and in assay [8] was inactive.

As to `CN(C)CCN(C)Cc1ccc(-c2ccc(NC(=O)c3cccc(Cl)c3)cc2)cc1`, the growth inhibition in assay [1] was 54% (active); in assay [4], 94% (active). The results for the inhibition in assay [2] and in assay [3] were 50% (active) and 1%, respectively. Further, the result in assay [5], in assay [6], in assay [7] and in assay [8] was inactive.

Regarding `Cc1[nH]c(C)c(-c2ccc(-c3ccccc3C(F)(F)F)nc2)c(=O)c1Br`, the growth inhibition in assay [1] was 96% (active); in assay [4] it was 97% (active). For the same compound, the inhibition in assay [2] and in assay [3] was -3% throughout. Besides, the outcome in assay [5], in assay [6], in assay [7] and in assay [8] was inactive.

With `CCCN(CCC)CCCN(CCCN(CCC)CCC)c1cc(C)nc(Nc2ccc(Cl)cc2)n1`, the growth inhibition in assay [1] and in assay [4] was 101% (active) throughout. The inhibition in assay [2] was 34%; in assay [3] it was -6%. Moreover, the outcome in assay [5], in assay [6], in assay [7] and in assay [8] was inactive.

As to `CC(C)(C)c1ccc(S(=O)(=O)Nc2ccccc2Cn2nc(N3CCNCC3)ccc2=O)cc1`, the growth inhibition in assay [1] is 97% (active); in assay [4], 98% (active). Also, the inhibition is -5% in assay [2] and 2% in assay [3]. Also, the result in assay [5], in assay [6], in assay [7] and in assay [8] was inactive.

For `CC(C)(C)c1ccc(N2C(N)=NC(N)=NC2(C)C)cc1Cl`, the growth inhibition is 3% in assay [1] and 94% (active) in assay [4]. Further, the inhibition in assay [2] was 51% (active); in assay [3] it was -5%. Moreover, the outcome in assay [5], in assay [6], in assay [7] and in assay [8] was inactive.

As to `O=C1C2=C(Nc3ccccc3SC2c2cccs2)c2ccccc21` (configuration not stated), the growth inhibition was 93% (active) in assay [1] and 96% (active) in assay [4]. Further, the inhibition was 8% in assay [2] and 5% in assay [3]. In addition, the outcome in assay [5], in assay [6], in assay [7] and in assay [8] was inactive.

Take `CCOc1ccc(NC(=O)c2ccc(NCCCN3CC(C)CC(C)C3)c([N+](=O)[O-])c2)cc1` (configuration not stated): the figures for the growth inhibition in assay [1] and in assay [4] were 60% (active) and 101% (active), respectively. Moreover, the inhibition in assay [2] was 3%; in assay [3], -4%. Moreover, the result in assay [5], in assay [6], in assay [7] and in assay [8] was inactive.

On to `CCNc1cc(C(=O)N[C@@H](Cc2ccccc2)[C@H](O)CNC(C)(C)CC(C)(C)C)c(F)c(N2CCCCS2(=O)=O)c1`, for which the growth inhibition in assay [1] is 63% (active); in assay [4] it was 94% (active). The inhibition in assay [2] was 8%; in assay [3], -1%. Also, the result in assay [5], in assay [6], in assay [7] and in assay [8] was inactive.

On to `Cc1cccc2[nH]c(-c3cccc(-c4cccc(NC(=O)c5cnn6cccnc56)c4)c3)nc12`, for which the figures for the growth inhibition in assay [1] and in assay [4] were 17% and 101% (active), respectively. The figures for the inhibition in assay [2] and in assay [3] were 14% and -3%, respectively. Besides, the outcome in assay [5], in assay [6], in assay [7] and in assay [8] was inactive.
